This is a sample that favours compounds with a hit; in the whole collection about 8% have one here.
KB-V1 cytotox = qHTS assay for MDR1-selective chemotherapeutics: Primary screen using the drug-selected MDR subline cells KB-V1 | KB-V1 MDR cells viability, CellTiter-Glo, 72 h | Potency, µM (doses to about 46.1 µM), hits mostly cytotoxic | 3.4% of 400,000 active; also: % is scaled to controls: 0 for no effect and ±100 for the full control effect; nearly all actives have a fitted effect of over 60% in size
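Cells of the MDR subline KB-V1 are plated, dosed with compound at multiple concentrations, and incubated 72 h at 37 degrees C; CellTiter-Glo is then added and luminescence read after 10 min.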
KB-3-1 cytotox = qHTS assay for MDR1-selective chemotherapeutics: Primary screen using the parental adenocarcinoma cell KB-3-1; Potency, µM (top dose mostly 46.1 µM), actives largely listed as cytotoxic; KB-3-1 viability, CellTiter-Glo ATP luminescence, 72 h; 1.4% of 400,000 active; AID 1347075, 2019; also: % is scaled to controls: 0 for no effect and ±100 for the full control effect; nearly all actives have a fitted effect of over 60% in size
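Here the drug-naive KB-3-1 line serves as comparator for MDR sub-line selectivity; cells received compound titrations, 72 h at 37 °C, then CellTiter-Glo readout.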
MCF10A rerep = A quantitative high throughput screen for small molecules that induce DNA re-replication in MCF 10a normal breast cells | MCF 10A DNA re-replication, Hoechst nuclear intensity, 48 h | Potency, µM (titrated, usually from 46.1 µM), for inactives: at the top dose activity, positive = re-replication, usual class: activators | 2.9% of 350,000 active | AID 624296, 2012; also: % of control where 0% means no effect; nearly all actives have a fitted effect of over 50% in size
SW480 rereplic = A quantitative high throughput screen for small molecules that induce DNA re-replication in SW480 colon adenocarcinoma cells; SW480 DNA re-replication, Hoechst DNA content imaging, 48 h; Potency, µM (series often up to 46.1 µM), inactives show at the top dose re-replication activation, actives largely listed as activators; 1.8% of 340,000 active; AID 624297, 2012; also: % of control where 0% means no effect; nearly all actives have a fitted effect of over 55% in size
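Cells (250 per well) received 23 nL compound or DMSO by pin tool and were kept 48 hr at 37 C, 5% CO2. Nuclei were then stained with Hoechst for 40 min and scanned for DNA content.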
HT1080 IDH1KD tx = qHTS for induction of synthetic lethality in tumor cells producing 2HG: qHTS for the HT-1080-IDH1KD cell line; HT-1080 IDH1 knockdown viability, ATP luminescence, 48 h; Potency, µM (highest dose often 46.1 µM), for the others: at the top dose activity, negative = toxicity, most hits filed as cytotoxic; 2% of 360,000 active;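 also: 0% = DMSO wells and -100% = cell-free medium wells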
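Knockdown cells (IDH1KD HT-1080) received compounds 2 h after plating at 750 cells/well and were kept 48 h at 37 °C in 5% FBS RPMI. A CellTiter-Glo luminescence read gave % activity for curve fitting.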
HT1080NT lethal = qHTS for induction of synthetic lethality in tumor cells producing 2HG: qHTS for the HT-1080-NT fibrosarcoma cell line; Potency, µM (highest dose often 46.1 µM), for the others: at the highest dose activity, negative = less viability, actives largely listed as cytotoxic; 1.6% of 360,000 active; HT-1080-NT fibrosarcoma viability, CellTiter-Glo ATP luminescence, 48 h;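 also: NT is the 2HG producing partner of a matched IDH1 knockdown line; 0% = DMSO-treated cells and -100% = media-only wells without cells; nearly all actives have a fitted effect of over 55% in size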
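Luminescent CellTiter-Glo readout after 48 hours of compound exposure at 37 degrees C defined viability of HT-1080-NT cells. Activity was normalized to DMSO wells and cell-free media wells; concentration-response curves were fitted and assigned curve classes.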
Starred values were filed as active, the others as inactive; [ ] = remark or other dose. Calls follow the shape of the dose curve; as a rule, active = well fitted curve in the direction sought with a large enough effect; inconclusive = small, poorly fitted or top-dose-only effect, or another doubt; inactive = no such curve, though single readings can be large; an effect the other way counts as inactive or inconclusive. Potency is read from the fitted curve at half-maximal effect.

How did CCc1ccc(NCc2cc3cc4c(cc3n(CC(=O)Nc3ccccc3OC)c2=O)OCCO4)cc1 do in these assays?
KB-V1 cytotox: inactive; KB-3-1 cytotox: inactive

How did CN(CCOc1ccc(Cl)cc1)Cc1cccc(S(=O)(=O)N(C)C)c1 do in these assays?
KB-V1 cytotox: 7.3µM*; KB-3-1 cytotox: 21µM*; MCF10A rerep: inconclusive; SW480 rereplic: -4%; HT1080 IDH1KD tx: -12%; HT1080NT lethal: 0%

How did Cc1ccc(SCc2nn(C)c(Cl)c2C=O)cc1 do in these assays?
KB-V1 cytotox: inconclusive; KB-3-1 cytotox: inactive; MCF10A rerep: 2%; SW480 rereplic: -3%; HT1080 IDH1KD tx: -19%; HT1080NT lethal: 2%

What do the screens show for `CCc1cccc(N2C(=O)N(Cc3c(F)cccc3Cl)c3ccccc3S2(=O)=O)c1`?
KB-V1 cytotox: inconclusive; KB-3-1 cytotox: inactive

What do the screens show for `CCOC(=O)c1cccc(Nc2c3c(nc4ccccc24)CCC3)c1`?
KB-V1 cytotox: inconclusive; KB-3-1 cytotox: inactive

What do the screens show for `Cc1ccc(NC(=O)CSc2nc(-c3ccc(F)cc3)cc(C(F)(F)F)c2C#N)cc1`?
KB-V1 cytotox: inactive; KB-3-1 cytotox: inactive

How did COc1ccc(C#Cc2c(-c3ccsc3)oc3ccc(N4CCOCC4)cc23)cc1 do in these assays?
KB-V1 cytotox: inactive; KB-3-1 cytotox: inactive; MCF10A rerep: 16µM*; SW480 rereplic: 5%; HT1080 IDH1KD tx: 5%; HT1080NT lethal: -1%

What do the screens show for `COc1ccccc1COCC(O)CN(Cc1ccco1)Cc1ccccc1O` (stereo not given)?
KB-V1 cytotox: 7.3µM*; KB-3-1 cytotox: inactive; MCF10A rerep: 13%; SW480 rereplic: 8%; HT1080 IDH1KD tx: -19%; HT1080NT lethal: 0%

How did CCOCc1cnc(C)nc1NCC(=O)c1c(C)[nH]c2ccccc12 do in these assays?
KB-V1 cytotox: inactive; KB-3-1 cytotox: 23µM*; MCF10A rerep: 17%; SW480 rereplic: 1%; HT1080 IDH1KD tx: -9%; HT1080NT lethal: -6%

How did Cc1c(Nc2ncnc3c2cnn3-c2ccccc2)c(=O)n(-c2ccccc2)n1C do in these assays?
KB-V1 cytotox: inconclusive; KB-3-1 cytotox: inactive; MCF10A rerep: 4%; SW480 rereplic: 6%; HT1080 IDH1KD tx: -9%; HT1080NT lethal: -3%

What do the screens show for `Cc1nc(SC(C(N)=O)c2ccccc2)c(C#N)c(C)c1C` (stereo not given)?
KB-V1 cytotox: inactive; KB-3-1 cytotox: inactive; MCF10A rerep: -6%; SW480 rereplic: -7%[9.22 µM]; HT1080 IDH1KD tx: -16%; HT1080NT lethal: -2%

Results for COc1ccc(-c2nnc(SCC(=O)Oc3c(C)cccc3C)o2)cc1OC ?
KB-V1 cytotox: inactive; KB-3-1 cytotox: inactive

What do the screens show for `Cc1cccc(C)c1OCC(=O)N(Cc1ccccc1F)C1CCS(=O)(=O)C1` (stereo not given)?
KB-V1 cytotox: inactive; KB-3-1 cytotox: inconclusive

Results for O=C(/C(=N\Nc1ccc([N+](=O)[O-])cc1)Sc1nnnn1-c1ccccc1)c1ccccc1 ?
KB-V1 cytotox: 16µM*; KB-3-1 cytotox: inactive; MCF10A rerep: inconclusive; SW480 rereplic: 6%; HT1080 IDH1KD tx: 23µM*; HT1080NT lethal: inconclusive

Results for CCC1(c2ccccc2)NC(=O)N(CC(=O)N2CCc3ccccc32)C1=O (stereo not given) ?
KB-V1 cytotox: 12µM*; KB-3-1 cytotox: inactive; MCF10A rerep: 3%; SW480 rereplic: 18%; HT1080 IDH1KD tx: 0%; HT1080NT lethal: -1%

Results for O=S(=O)(c1ccccc1Cl)N1CCN(c2nc(-c3ccccc3)nc3ccccc23)CC1 ?
KB-V1 cytotox: inconclusive; KB-3-1 cytotox: inactive

Results for Cc1ccc(-c2noc(C3CCCN(C(=O)c4ccccc4Br)C3)n2)cc1 (stereo not given) ?
KB-V1 cytotox: 18µM*; KB-3-1 cytotox: inconclusive; MCF10A rerep: 16%; SW480 rereplic: -4%; HT1080 IDH1KD tx: inconclusive; HT1080NT lethal: -28%

How did O=C(CC(C(=O)N1CCc2ccccc21)n1ccnc1)NCC1CCCO1 (stereo not given) do in these assays?
KB-V1 cytotox: inactive; KB-3-1 cytotox: inactive; MCF10A rerep: 0%; SW480 rereplic: -3%; HT1080 IDH1KD tx: -2%; HT1080NT lethal: -2%

How did Cc1ccccc1CSCc1nc2ccccc2[nH]1 do in these assays?
KB-V1 cytotox: inconclusive; KB-3-1 cytotox: inactive; MCF10A rerep: 6%; SW480 rereplic: 3%; HT1080 IDH1KD tx: -3%; HT1080NT lethal: -6%

What do the screens show for `COc1cccc(CNC(=S)Nc2ccc3c(c2)c(=O)n(C)n3Cc2ccc(F)cc2)c1`?
KB-V1 cytotox: inactive; KB-3-1 cytotox: inactive; HT1080 IDH1KD tx: 0%; HT1080NT lethal: inconclusive

Results for COc1ccccc1-c1noc(-c2ccccc2)n1 ?
KB-V1 cytotox: inactive; KB-3-1 cytotox: inactive; MCF10A rerep: 13%; SW480 rereplic: -3%; HT1080 IDH1KD tx: 8%; HT1080NT lethal: 0%

Results for CCOC(=O)/C=c1\s/c(=C\c2c(OC)ccc3ccccc23)c(=O)n1CC(=O)NCC1CCCO1 (stereo not given) ?
KB-V1 cytotox: 2.3µM*; KB-3-1 cytotox: 4.6µM*; MCF10A rerep: 1.2µM*; SW480 rereplic: 5.8µM*; HT1080 IDH1KD tx: 7.9µM*; HT1080NT lethal: 10µM*

What do the screens show for `Cc1ccccc1Nc1nnc(-c2ccc(C)c(S(=O)(=O)NCC3CCCO3)c2)c2ccccc12` (stereo not given)?
KB-V1 cytotox: inactive; KB-3-1 cytotox: inactive

Results for CCc1ccc(OCC(=O)NC(NC(=S)Nc2ccc(Cl)cc2)C(Cl)(Cl)Cl)cc1 (stereo not given) ?
KB-V1 cytotox: 3.7µM*; KB-3-1 cytotox: 8.2µM*; MCF10A rerep: inconclusive; SW480 rereplic: -168%; HT1080 IDH1KD tx: inconclusive; HT1080NT lethal: inconclusive

What do the screens show for `O=C(CN1CCN(S(=O)(=O)c2ccc(F)cc2)CC1)Nc1ccc2c(c1)OCCO2`?
KB-V1 cytotox: inconclusive; KB-3-1 cytotox: inactive; MCF10A rerep: -1%; SW480 rereplic: -3%; HT1080 IDH1KD tx: -1%; HT1080NT lethal: -12%

What do the screens show for `O=C(Nc1ncc([N+](=O)[O-])s1)c1cccs1`?
KB-V1 cytotox: 16µM*; KB-3-1 cytotox: inconclusive; MCF10A rerep: inconclusive; SW480 rereplic: -66%; HT1080 IDH1KD tx: 21µM*; HT1080NT lethal: 23µM*
